Data on 18 molecules can be found in PubChem BioAssay (NCATS).

SMILES strings stand for the structures.

The test in a line: qHTS profiling of the MIPE4 collection as inhibitors of Plasmodium falciparum (DD2) proliferation (Rep 2) (AID 743346). The following applies: P. falciparum Dd2 in erythrocytes, SYBR Green DNA, 72 h; at 28.5 µM unless noted. A digest of the protocol:
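Erythrocytes infected with P. falciparum (0.3% parasitemia, 2.5% hematocrit) incubated with compounds 72 h at 37 C, 5% CO2. Lysis with saponin/Triton buffer containing SYBR Green I, overnight at room temperature in the dark; DNA fluorescence (485/535 nm) normalised to 0.29 uM artemisinin and DMSO.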
Regarding `CNCC[C@H](Oc1cccc2ccccc12)c1cccs1`, the parasite growth, % of control (lower = inhibition) came out at 14.2%.
As for `NC(=O)c1cccc(N)c1`, the parasite growth, % of control (lower = inhibition) was 93.2%.
In the case of `N=C(N)c1ccc(OCCCCCOc2ccc(C(=N)N)cc2)cc1` it was 15.7%; in that of `CC(C(=O)O)c1ccc2c(c1)CC(=O)c1ccccc1S2` (stereo not drawn), 187%; in that of `CCc1cc(C(N)=S)ccn1`, 6.58%.
In the case of `C[C@@H]1CN(c2c(F)c(N)c3c(=O)c(C(=O)O)cn(C4CC4)c3c2F)C[C@H](C)N1`, the parasite growth, % of control (lower = inhibition) amounted to 34.1% [at 9.64 µM].
Next, `S=P(N1CC1)(N1CC1)N1CC1`: 15.4%; `COc1nc(N)nc2c1ncn2[C@@H]1O[C@H](CO)[C@@H](O)[C@@H]1O`: 37.8%.
In the case of `CCCCCCNC(=O)n1cc(F)c(=O)[nH]c1=O` it was 30.5%; in that of `CCN1CCCC1CNC(=O)c1cc(S(N)(=O)=O)ccc1OC` (stereo not drawn), 41.9%; in that of `CC[C@H](C)C(=O)O[C@H]1C[C@@H](C)C=C2C=C[C@H](C)[C@H](CC[C@@H]3C[C@@H](O)CC(=O)O3)[C@H]21`, 83.7%.
Take `COc1ccc(-c2ccc3cc(C(=O)O)ccc3c2)cc1C12CC3CC(CC(C3)C1)C2`: the parasite growth, % of control (lower = inhibition) was 58.3%.
Next, `CCOC(=O)c1ccc(C#Cc2ccc3c(c2)C(C)(C)CCS3)nc1`: 29.1%; `CC(C)OC(=O)C(C(=O)OC(C)C)=C1SC=CS1`: 72.6%.
In the case of `CNC1CCCN(c2c(F)cc3c(=O)c(C(=O)O)cn(C4CC4)c3c2OC)C1` (stereo not drawn) it was 8.93%; in that of `O[C@@H](CNC[C@H](O)[C@H]1CCc2cc(F)ccc2O1)[C@@H]1CCc2cc(F)ccc2O1`, 19.2%.
In the case of `CN(C)CCc1c[nH]c2ccc(C[C@H]3COC(=O)N3)cc12`, the parasite growth, % of control (lower = inhibition) is 73.2%.
In the case of `COc1ncnc(NS(=O)(=O)c2ccc(N)cc2)c1OC` it was 99.5%.
